Results taken from article PMC11062922 (Nature Chemical Biology, 2023).
Where two headings read alike, the source gives them in different places.

Legend:
[1] = tested on: STK4; conditions: read-out: apparent Kd, n = 1
[2] = tested on: SYK; conditions: read-out: apparent Kd, n = 1
[3] = compound concentrations:100 nM and 1000 nM (sheet 'Lestaurtinib' of Supplementary Table 1),run:Lestaurtinib_02482_R1,Plate:MR011
[4] = compound concentrations:100 nM and 1000 nM (sheet 'Lestaurtinib' of Supplementary Table 1),run:Lestaurtinib_02482_R2,Plate:MR011
[5] = compound concentrations:100 nM and 1000 nM (sheet 'Lestaurtinib' of Supplementary Table 1),run:Lestaurtinib_02482_R3,Plate:MR011
[6] = compound concentrations:100 nM and 1000 nM (sheet 'Lestaurtinib' of Supplementary Table 1),run:Lestaurtinib_02487_R1,Plate:MR012
[7] = compound concentrations:100 nM and 1000 nM (sheet 'Lestaurtinib' of Supplementary Table 1),run:Lestaurtinib_02496_R1,Plate:MR013
[8] = compound concentrations:100 nM and 1000 nM (sheet 'Lestaurtinib' of Supplementary Table 1),run:Lestaurtinib_02566_R3,Plate:MR014
[9] = compound concentrations:100 nM and 1000 nM (sheet 'Lestaurtinib' of Supplementary Table 1),run:Lestaurtinib_02577_R3,Plate:MR016
[10] = compound concentrations:100 nM and 1000 nM (sheet 'Lestaurtinib' of Supplementary Table 1),run:Lestaurtinib_02584_R1,Plate:MR017
[11] = compound concentrations:100 nM and 1000 nM (sheet 'Lestaurtinib' of Supplementary Table 1),run:Lestaurtinib_02584_R3,Plate:MR017
[12] = compound concentrations:100 nM and 1000 nM (sheet 'Lestaurtinib' of Supplementary Table 1),run:Lestaurtinib_02601_R1,Plate:MR018
[13] = compound concentrations:100 nM and 1000 nM (sheet 'Lestaurtinib' of Supplementary Table 1),run:Lestaurtinib_02601_R2,Plate:MR018
[14] = compound concentrations:100 nM and 1000 nM (sheet 'Lestaurtinib' of Supplementary Table 1),run:Lestaurtinib_02601_R3,Plate:MR018
[15] = compound concentrations:100 nM and 1000 nM (sheet 'Lestaurtinib' of Supplementary Table 1),run:Lestaurtinib_02606_R1,Plate:MR019
[16] = compound concentrations:100 nM and 1000 nM (sheet 'Lestaurtinib' of Supplementary Table 1),run:Lestaurtinib_02606_R2,Plate:MR019
[17] = compound concentrations:100 nM and 1000 nM (sheet 'Lestaurtinib' of Supplementary Table 1),run:Lestaurtinib_02624_R1,Plate:MR020
[18] = compound concentrations:100 nM and 1000 nM (sheet 'Lestaurtinib' of Supplementary Table 1),run:Lestaurtinib_02741_R2,Plate:MR023

Lestaurtinib
potency estimated from few doses [1, 3]: 34.5 nM
potency estimated from few doses [1, 4]: 42.5 nM
potency estimated from few doses [1, 5]: 38.1 nM
potency estimated from few doses [1, 6]: 33 nM
potency estimated from few doses ([1]; compound concentrations:100 nM and 1000 nM (sheet 'Lestaurtinib' of Supplementary Table 1),run:Lestaurtinib_02487_R3,Plate:MR012): 48 nM
potency estimated from few doses [1, 7]: 39.4 nM
potency estimated from few doses ([1]; compound concentrations:100 nM and 1000 nM (sheet 'Lestaurtinib' of Supplementary Table 1),run:Lestaurtinib_02496_R3,Plate:MR013): 36.6 nM
potency estimated from few doses ([1]; compound concentrations:100 nM and 1000 nM (sheet 'Lestaurtinib' of Supplementary Table 1),run:Lestaurtinib_02566_R2,Plate:MR014): 53.6 nM
potency estimated from few doses [1, 8]: 36.8 nM
potency estimated from few doses ([1]; compound concentrations:100 nM and 1000 nM (sheet 'Lestaurtinib' of Supplementary Table 1),run:Lestaurtinib_02572_R2,Plate:MR015): 38.4 nM
potency estimated from few doses ([1]; compound concentrations:100 nM and 1000 nM (sheet 'Lestaurtinib' of Supplementary Table 1),run:Lestaurtinib_02572_R3,Plate:MR015): 51.5 nM
potency estimated from few doses [1, 9]: 26.1 nM
potency estimated from few doses [1, 10]: 32.3 nM
potency estimated from few doses ([1]; compound concentrations:100 nM and 1000 nM (sheet 'Lestaurtinib' of Supplementary Table 1),run:Lestaurtinib_02584_R2,Plate:MR017): 37.7 nM
potency estimated from few doses [1, 11]: 39.7 nM
potency estimated from few doses [1, 12]: 47.3 nM
potency estimated from few doses [1, 13]: 41.1 nM
potency estimated from few doses [1, 14]: 51.2 nM
potency estimated from few doses [1, 15]: 38.6 nM
potency estimated from few doses [1, 16]: 55.6 nM
potency estimated from few doses [1, 17]: 48.3 nM
potency estimated from few doses ([1]; compound concentrations:100 nM and 1000 nM (sheet 'Lestaurtinib' of Supplementary Table 1),run:Lestaurtinib_02724_R1,Plate:MR021): 52.4 nM
potency estimated from few doses ([1]; compound concentrations:100 nM and 1000 nM (sheet 'Lestaurtinib' of Supplementary Table 1),run:Lestaurtinib_02724_R2,Plate:MR021): 41.4 nM
potency estimated from few doses ([1]; compound concentrations:100 nM and 1000 nM (sheet 'Lestaurtinib' of Supplementary Table 1),run:Lestaurtinib_02724_R3,Plate:MR021): 39.8 nM
potency estimated from few doses [1, 18]: 36.2 nM
potency estimated from few doses ([1]; compound concentrations:100 nM and 1000 nM (sheet 'Lestaurtinib' of Supplementary Table 1),run:Lestaurtinib_02748_R2,Plate:MR024): 31.7 nM
potency estimated from few doses ([1]; compound concentrations:100 nM and 1000 nM (sheet 'Lestaurtinib' of Supplementary Table 1),run:Lestaurtinib_02748_R3,Plate:MR024): 40.9 nM
potency estimated from few doses ([1]; compound concentrations:100 nM and 1000 nM (sheet 'Lestaurtinib' of Supplementary Table 1),run:Lestaurtinib_02752_R1,Plate:MR025): 51.5 nM
potency estimated from few doses ([1]; compound concentrations:100 nM and 1000 nM (sheet 'Lestaurtinib' of Supplementary Table 1),run:Lestaurtinib_02752_R2,Plate:MR025): 36.2 nM
potency estimated from few doses ([1]; compound concentrations:100 nM and 1000 nM (sheet 'Lestaurtinib' of Supplementary Table 1),run:Lestaurtinib_02752_R3,Plate:MR025): 35.9 nM
potency estimated from few doses ([1]; compound concentrations:100 nM and 1000 nM (sheet 'Lestaurtinib' of Supplementary Table 1),run:Lestaurtinib_02766_R2,Plate:MR027): 45.4 nM
potency estimated from few doses ([1]; compound concentrations:100 nM and 1000 nM (sheet 'Lestaurtinib' of Supplementary Table 1),run:Lestaurtinib_02768_R1,Plate:MR028): 43.2 nM
potency estimated from few doses ([1]; compound concentrations:100 nM and 1000 nM (sheet 'Lestaurtinib' of Supplementary Table 1),run:Lestaurtinib_02795_R2,Plate:MR022): 29.7 nM
potency estimated from few doses ([1]; compound concentrations:100 nM and 1000 nM (sheet 'Lestaurtinib' of Supplementary Table 1),run:Lestaurtinib_02802_R1,Plate:MR029): 34.7 nM
potency estimated from few doses ([1]; compound concentrations:100 nM and 1000 nM (sheet 'Lestaurtinib' of Supplementary Table 1),run:Lestaurtinib_02896_R1,Plate:MR030): 35.8 nM
potency estimated from few doses ([1]; compound concentrations:100 nM and 1000 nM (sheet 'Lestaurtinib' of Supplementary Table 1),run:Lestaurtinib_03172_R1,Plate:MR031): 30.6 nM
potency estimated from few doses ([1]; compound concentrations:100 nM and 1000 nM (sheet 'Lestaurtinib' of Supplementary Table 1),run:Lestaurtinib_03172_R2,Plate:MR031): 38.8 nM
potency estimated from few doses ([1]; compound concentrations:100 nM and 1000 nM (sheet 'Lestaurtinib' of Supplementary Table 1),run:Lestaurtinib_03172_R3,Plate:MR031): 35.2 nM
potency estimated from few doses ([1]; compound concentrations:100 nM and 1000 nM (sheet 'Lestaurtinib' of Supplementary Table 1),run:Lestaurtinib_03252_R2,Plate:MR032): 45.6 nM
potency estimated from few doses ([1]; compound concentrations:100 nM and 1000 nM (sheet 'Lestaurtinib' of Supplementary Table 1),run:Lestaurtinib_03260_R1,Plate:MR033): 38.2 nM
potency estimated from few doses ([1]; compound concentrations:100 nM and 1000 nM (sheet 'Lestaurtinib' of Supplementary Table 1),run:Lestaurtinib_03260_R2,Plate:MR033): 47.5 nM
potency estimated from few doses ([2]; compound concentrations:100 nM and 1000 nM (sheet 'Lestaurtinib' of Supplementary Table 1),run:Lestaurtinib_02339_R1,Plate:MR001): 511 nM
potency estimated from few doses ([2]; compound concentrations:100 nM and 1000 nM (sheet 'Lestaurtinib' of Supplementary Table 1),run:Lestaurtinib_02364_R1,Plate:MR002): 481 nM
potency estimated from few doses ([2]; compound concentrations:100 nM and 1000 nM (sheet 'Lestaurtinib' of Supplementary Table 1),run:Lestaurtinib_02364_R3,Plate:MR002): 486 nM
potency estimated from few doses ([2]; compound concentrations:100 nM and 1000 nM (sheet 'Lestaurtinib' of Supplementary Table 1),run:Lestaurtinib_02367_R1,Plate:MR003): 140 nM
potency estimated from few doses ([2]; compound concentrations:100 nM and 1000 nM (sheet 'Lestaurtinib' of Supplementary Table 1),run:Lestaurtinib_02381_R1,Plate:MR004): 206 nM
potency estimated from few doses ([2]; compound concentrations:100 nM and 1000 nM (sheet 'Lestaurtinib' of Supplementary Table 1),run:Lestaurtinib_02381_R2,Plate:MR004): 170 nM
potency estimated from few doses ([2]; compound concentrations:100 nM and 1000 nM (sheet 'Lestaurtinib' of Supplementary Table 1),run:Lestaurtinib_02381_R3,Plate:MR004): 440 nM
potency estimated from few doses ([2]; compound concentrations:100 nM and 1000 nM (sheet 'Lestaurtinib' of Supplementary Table 1),run:Lestaurtinib_02407_R1,Plate:MR005): 189 nM
potency estimated from few doses ([2]; compound concentrations:100 nM and 1000 nM (sheet 'Lestaurtinib' of Supplementary Table 1),run:Lestaurtinib_02407_R2,Plate:MR005): 134 nM
potency estimated from few doses ([2]; compound concentrations:100 nM and 1000 nM (sheet 'Lestaurtinib' of Supplementary Table 1),run:Lestaurtinib_02407_R3,Plate:MR005): 157 nM
potency estimated from few doses ([2]; compound concentrations:100 nM and 1000 nM (sheet 'Lestaurtinib' of Supplementary Table 1),run:Lestaurtinib_02422_R2,Plate:MR006): 507 nM
potency estimated from few doses ([2]; compound concentrations:100 nM and 1000 nM (sheet 'Lestaurtinib' of Supplementary Table 1),run:Lestaurtinib_02422_R3,Plate:MR006): 218 nM
potency estimated from few doses ([2]; compound concentrations:100 nM and 1000 nM (sheet 'Lestaurtinib' of Supplementary Table 1),run:Lestaurtinib_02437_R2,Plate:MR007): 500 nM
potency estimated from few doses ([2]; compound concentrations:100 nM and 1000 nM (sheet 'Lestaurtinib' of Supplementary Table 1),run:Lestaurtinib_02438_R2,Plate:MR008): 161 nM
potency estimated from few doses ([2]; compound concentrations:100 nM and 1000 nM (sheet 'Lestaurtinib' of Supplementary Table 1),run:Lestaurtinib_02443_R1,Plate:MR009): 437 nM
potency estimated from few doses ([2]; compound concentrations:100 nM and 1000 nM (sheet 'Lestaurtinib' of Supplementary Table 1),run:Lestaurtinib_02473_R1,Plate:MR010): 478 nM
potency estimated from few doses ([2]; compound concentrations:100 nM and 1000 nM (sheet 'Lestaurtinib' of Supplementary Table 1),run:Lestaurtinib_02473_R2,Plate:MR010): 446 nM
potency estimated from few doses ([2]; compound concentrations:100 nM and 1000 nM (sheet 'Lestaurtinib' of Supplementary Table 1),run:Lestaurtinib_02473_R3,Plate:MR010): 416 nM
potency estimated from few doses [2, 3]: 523 nM
potency estimated from few doses [2, 4]: 462 nM
potency estimated from few doses [2, 5]: 432 nM
potency estimated from few doses [2, 6]: 598 nM
potency estimated from few doses ([2]; compound concentrations:100 nM and 1000 nM (sheet 'Lestaurtinib' of Supplementary Table 1),run:Lestaurtinib_02487_R2,Plate:MR012): 495 nM
potency estimated from few doses [2, 7]: 515 nM
potency estimated from few doses ([2]; compound concentrations:100 nM and 1000 nM (sheet 'Lestaurtinib' of Supplementary Table 1),run:Lestaurtinib_02496_R2,Plate:MR013): 579 nM
potency estimated from few doses ([2]; compound concentrations:100 nM and 1000 nM (sheet 'Lestaurtinib' of Supplementary Table 1),run:Lestaurtinib_02566_R1,Plate:MR014): 297 nM
potency estimated from few doses [2, 8]: 134 nM
potency estimated from few doses ([2]; compound concentrations:100 nM and 1000 nM (sheet 'Lestaurtinib' of Supplementary Table 1),run:Lestaurtinib_02577_R1,Plate:MR016): 260 nM
potency estimated from few doses [2, 9]: 149 nM
potency estimated from few doses [2, 10]: 473 nM
potency estimated from few doses [2, 11]: 401 nM
potency estimated from few doses [2, 12]: 420 nM
potency estimated from few doses [2, 13]: 553 nM
potency estimated from few doses [2, 14]: 462 nM
potency estimated from few doses [2, 15]: 388 nM
potency estimated from few doses [2, 16]: 511 nM
potency estimated from few doses ([2]; compound concentrations:100 nM and 1000 nM (sheet 'Lestaurtinib' of Supplementary Table 1),run:Lestaurtinib_02606_R3,Plate:MR019): 488 nM
potency estimated from few doses [2, 17]: 402 nM
potency estimated from few doses ([2]; compound concentrations:100 nM and 1000 nM (sheet 'Lestaurtinib' of Supplementary Table 1),run:Lestaurtinib_02624_R2,Plate:MR020): 440 nM
potency estimated from few doses ([2]; compound concentrations:100 nM and 1000 nM (sheet 'Lestaurtinib' of Supplementary Table 1),run:Lestaurtinib_02624_R3,Plate:MR020): 215 nM
potency estimated from few doses ([2]; compound concentrations:100 nM and 1000 nM (sheet 'Lestaurtinib' of Supplementary Table 1),run:Lestaurtinib_02741_R1,Plate:MR023): 395 nM
potency estimated from few doses [2, 18]: 396 nM
potency estimated from few doses ([2]; compound concentrations:100 nM and 1000 nM (sheet 'Lestaurtinib' of Supplementary Table 1),run:Lestaurtinib_02741_R3,Plate:MR023): 236 nM
